{"source": "the supplement of paper PMC10849652", "note": "The full data set covers some 8,800 targets. This sample favours those with a hit. About 0.5% of all pairs of compound and target were hits. Values without a mark were called inactive."}
{"compound": "NCC(=O)Nc1ccc(-n2nc(C(F)(F)F)cc2-c2ccc3c(ccc4ccccc43)c2)cc1", "assay": "log2 fold change, soluble protein after heating vs DMSO (PISA); higher = thermal stabilisation; K562 lysate, 10 uM; active = over 0.2 and 3.5 SD of the protein, either way, in both replicates (recomputed)", "outline": "(§1)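 K562 pellets were dounce-homogenised in PBS pH 7.4 with 1 mM MgCl2, and the crude extract at 1 mg/mL protein was treated with 10 μM compound for 30 min. Aliquots were heated for 3 min across 48°C-58°C, pooled, and brought to 0.5% NP-40 at 4°C; soluble protein was the supernatant after 21,000xg for 90 min. Soluble protein was quantified by TMTpro 16plex LC-MS/MS with channel sums equalised, and reported as log2 fold change in thermal stability against DMSO controls, with values from duplicates.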"}
{"target": "DESI2 (UniProt Q9BSY9)", "log2 fold change": 0.155}
{"target": "CSNK2A1 (UniProt P68400)", "sequence (P68400 whole entry, looked up)": "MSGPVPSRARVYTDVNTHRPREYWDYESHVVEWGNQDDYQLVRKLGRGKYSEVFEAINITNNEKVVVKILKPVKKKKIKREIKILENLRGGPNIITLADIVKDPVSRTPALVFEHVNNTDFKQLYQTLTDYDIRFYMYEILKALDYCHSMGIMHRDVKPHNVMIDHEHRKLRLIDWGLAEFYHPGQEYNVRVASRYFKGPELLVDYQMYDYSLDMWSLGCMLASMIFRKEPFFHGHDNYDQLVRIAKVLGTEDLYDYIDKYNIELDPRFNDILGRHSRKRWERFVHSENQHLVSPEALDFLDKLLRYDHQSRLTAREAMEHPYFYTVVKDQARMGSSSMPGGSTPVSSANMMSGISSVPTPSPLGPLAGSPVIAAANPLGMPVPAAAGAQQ", "log2 fold change": 0.15}
{"target": "CSPP1 (UniProt Q1MSJ5)", "sequence (Q1MSJ5 whole entry, looked up)": "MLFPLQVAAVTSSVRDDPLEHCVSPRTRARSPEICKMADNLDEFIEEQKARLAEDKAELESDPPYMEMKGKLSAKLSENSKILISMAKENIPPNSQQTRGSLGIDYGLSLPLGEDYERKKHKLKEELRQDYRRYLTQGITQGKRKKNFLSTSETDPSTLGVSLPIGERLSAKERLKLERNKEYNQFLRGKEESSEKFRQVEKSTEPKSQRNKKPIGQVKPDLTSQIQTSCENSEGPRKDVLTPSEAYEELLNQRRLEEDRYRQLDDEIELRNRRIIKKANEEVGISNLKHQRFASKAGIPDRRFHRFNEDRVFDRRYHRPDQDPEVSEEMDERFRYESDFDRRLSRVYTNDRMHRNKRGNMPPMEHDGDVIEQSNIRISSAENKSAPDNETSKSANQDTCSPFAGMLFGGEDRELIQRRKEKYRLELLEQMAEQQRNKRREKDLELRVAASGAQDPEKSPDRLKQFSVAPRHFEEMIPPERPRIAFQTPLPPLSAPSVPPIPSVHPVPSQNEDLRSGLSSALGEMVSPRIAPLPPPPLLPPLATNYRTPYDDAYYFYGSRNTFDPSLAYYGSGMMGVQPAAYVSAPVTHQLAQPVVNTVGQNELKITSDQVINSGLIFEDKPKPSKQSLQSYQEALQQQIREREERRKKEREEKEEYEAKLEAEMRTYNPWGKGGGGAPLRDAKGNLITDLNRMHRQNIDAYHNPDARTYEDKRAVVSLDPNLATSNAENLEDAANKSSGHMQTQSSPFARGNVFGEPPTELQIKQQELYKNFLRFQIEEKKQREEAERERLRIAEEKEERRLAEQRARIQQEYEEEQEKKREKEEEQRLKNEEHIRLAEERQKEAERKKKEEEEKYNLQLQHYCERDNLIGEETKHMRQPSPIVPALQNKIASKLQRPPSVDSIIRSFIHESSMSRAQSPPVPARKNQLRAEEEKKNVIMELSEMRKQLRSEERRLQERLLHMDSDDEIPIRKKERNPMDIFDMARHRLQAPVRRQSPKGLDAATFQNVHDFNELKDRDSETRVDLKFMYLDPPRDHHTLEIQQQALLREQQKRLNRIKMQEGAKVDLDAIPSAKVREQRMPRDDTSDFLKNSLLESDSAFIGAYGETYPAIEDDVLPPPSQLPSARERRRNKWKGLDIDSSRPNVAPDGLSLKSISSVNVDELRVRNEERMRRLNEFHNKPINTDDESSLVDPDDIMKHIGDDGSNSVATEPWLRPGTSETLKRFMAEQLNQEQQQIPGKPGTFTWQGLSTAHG", "log2 fold change": 0.122}
{"target": "DLD (UniProt P09622)", "sequence (P09622 whole entry, looked up)": "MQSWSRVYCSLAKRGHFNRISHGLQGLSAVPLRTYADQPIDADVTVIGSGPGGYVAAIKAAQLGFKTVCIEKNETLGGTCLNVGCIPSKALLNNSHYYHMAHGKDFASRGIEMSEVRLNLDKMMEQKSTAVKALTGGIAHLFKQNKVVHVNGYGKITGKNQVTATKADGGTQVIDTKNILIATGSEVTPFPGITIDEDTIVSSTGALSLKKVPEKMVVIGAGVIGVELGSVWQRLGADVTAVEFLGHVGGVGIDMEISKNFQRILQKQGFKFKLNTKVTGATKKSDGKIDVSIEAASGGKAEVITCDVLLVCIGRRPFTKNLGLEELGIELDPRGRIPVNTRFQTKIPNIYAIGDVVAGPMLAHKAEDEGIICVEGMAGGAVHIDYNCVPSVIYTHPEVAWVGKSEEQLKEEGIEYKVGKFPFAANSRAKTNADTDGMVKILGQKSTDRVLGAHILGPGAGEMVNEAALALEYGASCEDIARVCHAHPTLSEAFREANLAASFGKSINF", "log2 fold change": -0.003}
{"target": "CMSS1 (UniProt Q9BQ75)", "sequence (Q9BQ75 whole entry, looked up)": "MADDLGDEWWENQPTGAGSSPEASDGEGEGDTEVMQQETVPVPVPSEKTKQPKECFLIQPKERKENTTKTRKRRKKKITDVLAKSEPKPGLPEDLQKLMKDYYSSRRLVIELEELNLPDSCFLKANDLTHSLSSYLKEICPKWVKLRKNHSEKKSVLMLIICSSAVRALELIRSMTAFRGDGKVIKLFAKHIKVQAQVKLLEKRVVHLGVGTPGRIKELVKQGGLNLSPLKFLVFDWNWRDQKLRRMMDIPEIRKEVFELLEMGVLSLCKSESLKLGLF", "log2 fold change": 0.025}
{"target": "DALRD3 (UniProt Q5D0E6)", "sequence (Q5D0E6 whole entry, looked up)": "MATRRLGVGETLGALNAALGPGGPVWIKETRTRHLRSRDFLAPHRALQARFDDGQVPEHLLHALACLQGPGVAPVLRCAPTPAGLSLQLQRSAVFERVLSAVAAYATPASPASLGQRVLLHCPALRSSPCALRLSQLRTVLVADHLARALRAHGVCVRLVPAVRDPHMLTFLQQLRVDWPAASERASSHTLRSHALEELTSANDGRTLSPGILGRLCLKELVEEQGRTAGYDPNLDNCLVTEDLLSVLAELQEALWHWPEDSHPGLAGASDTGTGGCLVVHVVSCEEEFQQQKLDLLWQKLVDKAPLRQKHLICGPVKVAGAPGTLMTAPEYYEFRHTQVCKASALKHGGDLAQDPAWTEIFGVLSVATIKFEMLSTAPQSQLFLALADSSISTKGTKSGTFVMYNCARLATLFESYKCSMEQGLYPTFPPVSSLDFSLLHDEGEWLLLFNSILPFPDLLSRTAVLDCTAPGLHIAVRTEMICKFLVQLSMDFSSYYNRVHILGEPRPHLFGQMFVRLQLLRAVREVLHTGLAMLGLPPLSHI", "log2 fold change": -0.17}
{"target": "CNTN4 (UniProt Q8IWV2)", "log2 fold change": 0.173}
{"target": "CXCL14 (UniProt O95715)", "log2 fold change": 0.24}
{"target": "DDX54 isoform 2 (UniProt Q8TDD1)", "sequence (Q8TDD1 whole entry, looked up)": "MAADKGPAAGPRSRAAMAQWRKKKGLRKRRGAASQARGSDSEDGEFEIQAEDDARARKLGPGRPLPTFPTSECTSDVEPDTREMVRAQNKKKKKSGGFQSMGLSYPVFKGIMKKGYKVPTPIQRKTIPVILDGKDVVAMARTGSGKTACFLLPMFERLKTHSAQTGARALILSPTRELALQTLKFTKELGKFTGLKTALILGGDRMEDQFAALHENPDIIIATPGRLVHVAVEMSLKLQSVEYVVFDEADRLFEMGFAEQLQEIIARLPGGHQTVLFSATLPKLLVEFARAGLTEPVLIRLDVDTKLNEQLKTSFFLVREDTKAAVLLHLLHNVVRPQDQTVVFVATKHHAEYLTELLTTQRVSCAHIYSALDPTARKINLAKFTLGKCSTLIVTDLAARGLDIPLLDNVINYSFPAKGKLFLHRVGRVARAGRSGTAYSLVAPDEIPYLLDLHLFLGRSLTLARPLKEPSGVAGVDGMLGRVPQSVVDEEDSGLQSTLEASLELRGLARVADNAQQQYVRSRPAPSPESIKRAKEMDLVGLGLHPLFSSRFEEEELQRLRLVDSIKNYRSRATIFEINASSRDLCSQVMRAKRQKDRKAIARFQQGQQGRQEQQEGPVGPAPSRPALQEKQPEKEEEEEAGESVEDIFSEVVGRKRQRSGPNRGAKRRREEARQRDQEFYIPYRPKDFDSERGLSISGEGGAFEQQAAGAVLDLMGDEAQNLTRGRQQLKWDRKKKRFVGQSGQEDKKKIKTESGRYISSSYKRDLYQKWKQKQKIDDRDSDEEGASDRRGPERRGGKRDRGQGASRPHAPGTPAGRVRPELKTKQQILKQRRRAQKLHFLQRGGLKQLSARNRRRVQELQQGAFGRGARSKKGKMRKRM", "log2 fold change": 0.131}
{"target": "CLASP2 (UniProt O75122)", "log2 fold change": 0.052}
{"target": "DDX4 (UniProt Q9NQI0)", "log2 fold change": 0.019}
{"target": "CSNK1D (UniProt P48730)", "log2 fold change": 0.002}
{"target": "CLIP1, A0A3B3ITA2", "log2 fold change": 0.136}
{"target": "CNK3/IPCEF1 isoform 2 (UniProt G9CGD6)", "log2 fold change": -0.02}
{"target": "COQ9 (UniProt O75208)", "log2 fold change": 0.005}
{"target": "DNAAF5 (UniProt Q86Y56)", "log2 fold change": 0.029}
{"target": "CPLX1 (UniProt O14810)", "sequence (O14810 whole entry, looked up)": "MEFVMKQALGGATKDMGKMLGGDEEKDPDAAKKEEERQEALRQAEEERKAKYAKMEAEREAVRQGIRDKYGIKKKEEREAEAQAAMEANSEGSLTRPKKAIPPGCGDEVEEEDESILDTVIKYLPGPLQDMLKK", "log2 fold change": 0}
{"target": "CINP isoform 3 (UniProt Q9BW66)", "log2 fold change": 0.084}
{"target": "DES (UniProt P17661)", "sequence (P17661 whole entry, looked up)": "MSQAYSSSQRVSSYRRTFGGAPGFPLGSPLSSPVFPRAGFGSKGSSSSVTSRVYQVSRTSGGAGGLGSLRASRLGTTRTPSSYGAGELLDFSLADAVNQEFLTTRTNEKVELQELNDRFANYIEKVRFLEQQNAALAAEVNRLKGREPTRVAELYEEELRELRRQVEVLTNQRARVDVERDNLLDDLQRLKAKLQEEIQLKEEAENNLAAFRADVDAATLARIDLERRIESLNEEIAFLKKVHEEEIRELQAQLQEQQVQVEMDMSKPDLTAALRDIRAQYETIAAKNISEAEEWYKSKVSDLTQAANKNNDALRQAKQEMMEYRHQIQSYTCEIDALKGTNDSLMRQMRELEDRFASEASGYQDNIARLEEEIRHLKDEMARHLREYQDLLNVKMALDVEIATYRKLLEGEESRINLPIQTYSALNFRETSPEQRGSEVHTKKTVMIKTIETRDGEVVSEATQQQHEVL", "log2 fold change": 0.108}
{"target": "DHCR7 (UniProt Q9UBM7)", "sequence (Q9UBM7 whole entry, looked up)": "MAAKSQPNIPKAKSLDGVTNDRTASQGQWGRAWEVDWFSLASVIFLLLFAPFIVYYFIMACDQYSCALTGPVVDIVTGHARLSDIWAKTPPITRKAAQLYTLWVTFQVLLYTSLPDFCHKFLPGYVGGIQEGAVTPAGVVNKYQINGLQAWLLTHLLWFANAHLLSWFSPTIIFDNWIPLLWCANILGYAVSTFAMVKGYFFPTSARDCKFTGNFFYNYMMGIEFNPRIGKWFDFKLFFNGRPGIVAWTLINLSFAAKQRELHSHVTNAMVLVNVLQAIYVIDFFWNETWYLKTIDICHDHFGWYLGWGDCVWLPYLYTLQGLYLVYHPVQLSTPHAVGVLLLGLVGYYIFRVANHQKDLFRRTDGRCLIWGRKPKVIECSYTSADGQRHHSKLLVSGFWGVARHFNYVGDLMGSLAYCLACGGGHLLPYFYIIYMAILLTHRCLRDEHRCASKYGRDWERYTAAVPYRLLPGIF", "log2 fold change": -0.098}
{"compound": "O=C(CCCCCCC(=O)Nc1ccccc1)NO [vorinostat]", "assay": "log2 fold change, soluble protein after heating vs DMSO (PISA); higher = thermal stabilisation; K562 lysate, 10 uM; active = over 0.2 and 3.5 SD of the protein, either way, in both replicates (recomputed)", "outline": "as §1"}
{"target": "DHRS13 (UniProt Q6UX07)", "log2 fold change": "1.11 (active)"}
{"target": "CSNK2A1 (UniProt P68400)", "log2 fold change": 0.057}
{"target": "COL6A3 (UniProt P12111)", "log2 fold change": 0.273}
{"target": "CSPP1 (UniProt Q1MSJ5)", "log2 fold change": 0.085}
{"target": "DLD (UniProt P09622)", "log2 fold change": "-1.96 (active)"}
{"target": "CMSS1 (UniProt Q9BQ75)", "log2 fold change": "-0.272 (active)"}
{"target": "CRLS1 (UniProt Q9UJA2)", "log2 fold change": "-0.572 (active)"}
{"target": "DALRD3 (UniProt Q5D0E6)", "log2 fold change": "-0.895 (active)"}
{"target": "CNTN4 (UniProt Q8IWV2)", "log2 fold change": -0.026}
{"target": "DDX54 isoform 2 (UniProt Q8TDD1)", "log2 fold change": 0.066}
{"target": "CNOT2 (UniProt F8VRS8)", "log2 fold change": -0.056}
{"target": "DDX4 (UniProt Q9NQI0)", "log2 fold change": -0.213}
{"target": "DNM2 isoform 4 (UniProt P50570)", "log2 fold change": "-0.826 (active)"}
{"target": "CNK3/IPCEF1 isoform 2 (UniProt G9CGD6)", "log2 fold change": -0.279}
{"target": "COQ9 (UniProt O75208)", "log2 fold change": 0.084}
{"target": "DNAAF5 (UniProt Q86Y56)", "log2 fold change": "-0.313 (active)"}
{"target": "COPS9 (UniProt Q8WXC6)", "sequence (Q8WXC6 whole entry, looked up)": "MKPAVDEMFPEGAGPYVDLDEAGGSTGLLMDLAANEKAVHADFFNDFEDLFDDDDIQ", "log2 fold change": 0.341}
{"target": "CLIP1 isoform 2 (UniProt P30622)", "log2 fold change": 0.167}
{"target": "DES (UniProt P17661)", "log2 fold change": 0.097}
{"target": "DONSON (UniProt Q9NYP3)", "log2 fold change": "-0.401 (active)"}
{"target": "CYP4V2 (UniProt Q6ZWL3)", "log2 fold change": 0.055}
{"target": "CSAD isoform 3 (UniProt Q9Y600)", "log2 fold change": 0.031}
{"target": "DHCR7 (UniProt Q9UBM7)", "log2 fold change": -0.022}
